Test results taken from ChEMBL document CHEMBL1961873, “Compounds: GSK PKIS; Assays: Nanosyn kinase panel” (2012).

Target: Cyclin-dependent kinase 2 (Homo sapiens) (UniProt P24941)
Settings: at 0.1 µM

**Q.** Which inhibition does the source give for `CCCN(CCS(C)(=O)=O)Cc1ccc(-c2ccc3ncnc(Nc4ccc(OCc5cccc(F)c5)c(Cl)c4)c3c2)o1` here?
**A.** Its inhibition is 1.97%.

**Q.** Which inhibition does the source give for `CCn1c(-c2nonc2N)nc2c(C#CC(C)(C)O)ncc(OC3CCNCC3)c21` here?
**A.** Its inhibition is 1.95%.

**Q.** With `CCn1c(-c2nonc2N)nc2c(C#CC(C)(C)O)nc(OC[C@H](N)c3ccccc3)cc21` as the molecule, how does the inhibition read?
**A.** The inhibition was 0.77%.

**Q.** How did the inhibition turn out when `CC(=O)Nc1cccc(C#Cc2cncnc2Nc2ccc(OCc3cccc(F)c3)c(Cl)c2)c1` was run?
**A.** Its inhibition is 2%.

**Q.** For `Cc1ccc(O)cc1Nc1ccnc2cc(-c3ccccn3)ccc12`, which inhibition is on record?
**A.** The inhibition was 3.98%.

**Q.** With `CCn1c(-c2nonc2N)nc2cnc(Oc3cccc(NC(=O)c4ccc(N(C)C)cc4)c3)cc21` as the molecule, how does the inhibition read?
**A.** Its inhibition is 1.65%.

**Q.** How did the inhibition turn out when `NC(=O)c1sc(-n2cnc3ccc(C(F)(F)F)cc32)cc1OCc1ccccc1Br` was run?
**A.** The inhibition was 1.94%.

**Q.** How did the inhibition turn out when `CCc1nn2ncccc2c1-c1ccnc(NC2CC2)n1` was run?
**A.** Its inhibition is 2.25%.

**Q.** `N#Cc1c(NC(=O)CN2CCOCC2)sc2c1CCCC2` was tested. Which inhibition did it give?
**A.** Its inhibition is 6.96%.

**Q.** How did the inhibition turn out when `CN(C)CCOc1ccc(-c2nc(-c3ccncc3)c(-c3ccc4c(c3)CC/C4=N\O)[nH]2)cc1` was run?
**A.** The inhibition was 6.01%.

**Q.** `CCOc1ccc2c(-c3ccnc(Nc4cccc(C(F)(F)F)c4)n3)cnn2n1` was tested. Which inhibition did it give?
**A.** The inhibition was 3.35%.

**Q.** Which inhibition does the source give for `COc1cccc(-c2c[nH]c3c(N/N=C/c4ccncc4)ncnc23)c1` here?
**A.** Its inhibition is 9.46%.

**Q.** Which inhibition does the source give for `c1cc(-c2cnn3nc(N4CCOCC4)ccc23)nc(NC2CC2)n1` here?
**A.** Its inhibition is 9.31%.

**Q.** For `CNC(=O)c1cncc(/C=C/c2ccccc2Cl)c1`, which inhibition is on record?
**A.** Its inhibition is -0.47%.

**Q.** Which inhibition does the source give for `c1ccc(-c2nc3n(c2-c2ccc4c(c2)OCO4)CCC3)nc1` here?
**A.** The inhibition was 2.41%.

**Q.** For `Fc1cccc(COc2ccc(Nc3ncnc4sc(-c5ccco5)cc34)cc2Cl)c1`, which inhibition is on record?
**A.** Its inhibition is 3.66%.

**Q.** How did the inhibition turn out when `CC(C)(CO)CNC(=O)c1ccc2c(c1)/C(=N/Nc1ccc(S(N)(=O)=O)cc1)C(=O)N2` was run?
**A.** The inhibition was 68.4%.

**Q.** How did the inhibition turn out when `COc1ccc(-c2cc(-c3c[nH]nc3-c3ccccn3)ccn2)cc1` was run?
**A.** The inhibition was 4.73%.

**Q.** How did the inhibition turn out when `CC(=O)NCc1cccc(C#Cc2cncnc2Nc2ccc(OCc3cccc(F)c3)c(Cl)c2)c1` was run?
**A.** Its inhibition is 1.24%.

**Q.** Which inhibition does the source give for `COc1ccc(CNC(=O)c2ccc(-c3cc(-c4nnc(C)o4)ccc3C)cc2)cc1` here?
**A.** The inhibition was 1.68%.

**Q.** How did the inhibition turn out when `O=S(=O)(CCNCc1ccc(-c2ccc3ncnc(Nc4ccc(OCc5cccc(F)c5)c(Cl)c4)c3c2)o1)c1ccccc1` was run?
**A.** Its inhibition is 3.6%.

**Q.** `Nc1nc(-c2cccc(Cl)c2)c(-c2ccc3ncccc3n2)s1` was tested. Which inhibition did it give?
**A.** Its inhibition is 3.69%.

**Q.** For `CS(=O)(=O)CCNCc1ccc(-c2ccc3ncnc(Nc4ccc(OCc5ccccc5)c(C(F)(F)F)c4)c3c2)o1`, which inhibition is on record?
**A.** The inhibition was 2.59%.

**Q.** With `CCN(CC)S(=O)(=O)c1ccc(OC)c(Nc2ncc(-c3ccccc3)o2)c1` as the molecule, how does the inhibition read?
**A.** The inhibition was 3.09%.

**Q.** How did the inhibition turn out when `CS(=O)(=O)CCNCc1coc(-c2ccc3ncnc(Nc4ccc(OCc5ccccc5)cc4)c3c2)c1` was run?
**A.** The inhibition was 1.53%.

**Q.** How did the inhibition turn out when `CCN1CCC(CC(=O)Nc2n[nH]c3nnc(-c4cccc(F)c4F)cc23)CC1` was run?
**A.** Its inhibition is 1.12%.

**Q.** For `CN1CCC(n2cnc(-c3ccc(F)cc3)c2-c2ccnc(Nc3ccccc3)n2)CC1`, which inhibition is on record?
**A.** Its inhibition is 1.14%.

**Q.** How did the inhibition turn out when `CCNC(=O)O[C@H]1CN[C@H](C#Cc2cc3ncnc(Nc4ccc(OCc5cccc(F)c5)c(Cl)c4)c3s2)C1` was run?
**A.** Its inhibition is 2.61%.

**Q.** With `Clc1ccc(-c2nn3ncccc3c2-c2ccnc(Nc3ccccc3)n2)cc1` as the molecule, how does the inhibition read?
**A.** The inhibition was 1.3%.

**Q.** `Cc1cccc2c1NC(=O)/C2=N\Nc1ccc(S(N)(=O)=O)cc1` was tested. Which inhibition did it give?
**A.** Its inhibition is 2.45%.

**Q.** `COc1cc(/C=N/Nc2ncnc3[nH]ncc23)ccc1O` was tested. Which inhibition did it give?
**A.** Its inhibition is 4.7%.

**Q.** For `COc1cccc(-n2ncc3c(N/N=C/c4ccc(F)cc4)ncnc32)c1`, which inhibition is on record?
**A.** The inhibition was 5.86%.

**Q.** Which inhibition does the source give for `COc1cc(N2CCN(C(C)C)CC2)ccc1Nc1nc(Nc2ccc(F)cc2C(N)=O)c2cc[nH]c2n1` here?
**A.** Its inhibition is 0.79%.

Target: Cyclin-dependent kinase 2 (Homo sapiens) (UniProt P24941)
Settings: at 1 µM

**Q.** How did the inhibition turn out when `CCCN(CCS(C)(=O)=O)Cc1ccc(-c2ccc3ncnc(Nc4ccc(OCc5cccc(F)c5)c(Cl)c4)c3c2)o1` was run?
**A.** Its inhibition is 7%.

**Q.** With `CCn1c(-c2nonc2N)nc2c(C#CC(C)(C)O)ncc(OC3CCNCC3)c21` as the molecule, how does the inhibition read?
**A.** Its inhibition is 3.09%.

**Q.** How did the inhibition turn out when `CCn1c(-c2nonc2N)nc2c(C#CC(C)(C)O)nc(OC[C@H](N)c3ccccc3)cc21` was run?
**A.** Its inhibition is 2.97%.

**Q.** `CC(=O)Nc1cccc(C#Cc2cncnc2Nc2ccc(OCc3cccc(F)c3)c(Cl)c2)c1` was tested. Which inhibition did it give?
**A.** The inhibition was 0.87%.

**Q.** `Cc1ccc(O)cc1Nc1ccnc2cc(-c3ccccn3)ccc12` was tested. Which inhibition did it give?
**A.** The inhibition was 4.84%.

**Q.** How did the inhibition turn out when `CCn1c(-c2nonc2N)nc2cnc(Oc3cccc(NC(=O)c4ccc(N(C)C)cc4)c3)cc21` was run?
**A.** The inhibition was 2.7%.

**Q.** With `NC(=O)c1sc(-n2cnc3ccc(C(F)(F)F)cc32)cc1OCc1ccccc1Br` as the molecule, how does the inhibition read?
**A.** The inhibition was 3.25%.

**Q.** How did the inhibition turn out when `CCc1nn2ncccc2c1-c1ccnc(NC2CC2)n1` was run?
**A.** The inhibition was 9.7%.

**Q.** How did the inhibition turn out when `N#Cc1c(NC(=O)CN2CCOCC2)sc2c1CCCC2` was run?
**A.** Its inhibition is 8.06%.

**Q.** With `CN(C)CCOc1ccc(-c2nc(-c3ccncc3)c(-c3ccc4c(c3)CC/C4=N\O)[nH]2)cc1` as the molecule, how does the inhibition read?
**A.** The inhibition was 7.95%.

**Q.** With `CCOc1ccc2c(-c3ccnc(Nc4cccc(C(F)(F)F)c4)n3)cnn2n1` as the molecule, how does the inhibition read?
**A.** The inhibition was 14.1%.

**Q.** With `COc1cccc(-c2c[nH]c3c(N/N=C/c4ccncc4)ncnc23)c1` as the molecule, how does the inhibition read?
**A.** Its inhibition is 45.5%.

**Q.** For `c1cc(-c2cnn3nc(N4CCOCC4)ccc23)nc(NC2CC2)n1`, which inhibition is on record?
**A.** Its inhibition is 43.2%.

**Q.** `CNC(=O)c1cncc(/C=C/c2ccccc2Cl)c1` was tested. Which inhibition did it give?
**A.** The inhibition was 0.52%.

**Q.** With `c1ccc(-c2nc3n(c2-c2ccc4c(c2)OCO4)CCC3)nc1` as the molecule, how does the inhibition read?
**A.** Its inhibition is 3.84%.

**Q.** For `Fc1cccc(COc2ccc(Nc3ncnc4sc(-c5ccco5)cc34)cc2Cl)c1`, which inhibition is on record?
**A.** Its inhibition is 6.69%.

**Q.** Which inhibition does the source give for `CC(C)(CO)CNC(=O)c1ccc2c(c1)/C(=N/Nc1ccc(S(N)(=O)=O)cc1)C(=O)N2` here?
**A.** Its inhibition is 81.2%.

**Q.** For `COc1ccc(-c2cc(-c3c[nH]nc3-c3ccccn3)ccn2)cc1`, which inhibition is on record?
**A.** The inhibition was 5.82%.

**Q.** How did the inhibition turn out when `CC(=O)NCc1cccc(C#Cc2cncnc2Nc2ccc(OCc3cccc(F)c3)c(Cl)c2)c1` was run?
**A.** Its inhibition is 3.29%.

**Q.** For `COc1ccc(CNC(=O)c2ccc(-c3cc(-c4nnc(C)o4)ccc3C)cc2)cc1`, which inhibition is on record?
**A.** Its inhibition is 3.08%.

**Q.** `O=S(=O)(CCNCc1ccc(-c2ccc3ncnc(Nc4ccc(OCc5cccc(F)c5)c(Cl)c4)c3c2)o1)c1ccccc1` was tested. Which inhibition did it give?
**A.** Its inhibition is 5.45%.

**Q.** With `Nc1nc(-c2cccc(Cl)c2)c(-c2ccc3ncccc3n2)s1` as the molecule, how does the inhibition read?
**A.** The inhibition was 4.47%.

**Q.** Which inhibition does the source give for `CS(=O)(=O)CCNCc1ccc(-c2ccc3ncnc(Nc4ccc(OCc5ccccc5)c(C(F)(F)F)c4)c3c2)o1` here?
**A.** The inhibition was 4.6%.

**Q.** Which inhibition does the source give for `CCN(CC)S(=O)(=O)c1ccc(OC)c(Nc2ncc(-c3ccccc3)o2)c1` here?
**A.** Its inhibition is 3.61%.

**Q.** With `CS(=O)(=O)CCNCc1coc(-c2ccc3ncnc(Nc4ccc(OCc5ccccc5)cc4)c3c2)c1` as the molecule, how does the inhibition read?
**A.** The inhibition was 3.24%.

**Q.** `CCN1CCC(CC(=O)Nc2n[nH]c3nnc(-c4cccc(F)c4F)cc23)CC1` was tested. Which inhibition did it give?
**A.** Its inhibition is 7.61%.

**Q.** With `CN1CCC(n2cnc(-c3ccc(F)cc3)c2-c2ccnc(Nc3ccccc3)n2)CC1` as the molecule, how does the inhibition read?
**A.** Its inhibition is 2.14%.

**Q.** How did the inhibition turn out when `CCNC(=O)O[C@H]1CN[C@H](C#Cc2cc3ncnc(Nc4ccc(OCc5cccc(F)c5)c(Cl)c4)c3s2)C1` was run?
**A.** The inhibition was 3.62%.

**Q.** Which inhibition does the source give for `Clc1ccc(-c2nn3ncccc3c2-c2ccnc(Nc3ccccc3)n2)cc1` here?
**A.** The inhibition was 2.48%.

**Q.** How did the inhibition turn out when `Cc1cccc2c1NC(=O)/C2=N\Nc1ccc(S(N)(=O)=O)cc1` was run?
**A.** The inhibition was 3.99%.

**Q.** How did the inhibition turn out when `COc1cc(/C=N/Nc2ncnc3[nH]ncc23)ccc1O` was run?
**A.** Its inhibition is 13.9%.

**Q.** How did the inhibition turn out when `COc1cccc(-n2ncc3c(N/N=C/c4ccc(F)cc4)ncnc32)c1` was run?
**A.** Its inhibition is 15.5%.

**Q.** How did the inhibition turn out when `COc1cc(N2CCN(C(C)C)CC2)ccc1Nc1nc(Nc2ccc(F)cc2C(N)=O)c2cc[nH]c2n1` was run?
**A.** Its inhibition is 0.42%.
